Bioassay records: PubChem BioAssay, National Center for Advancing Translational Sciences (NCATS)
Sampled rows, rich in hits. Any-hit rate of the full collection: about 6.3%.
ATXN viability: viability counter-screen for ATXN expression inhibitors | S2 cells (HEK-293 line with an ATXN2-luciferase reporter) viability, CellTiter-Fluor protease fluorescence, 24 h | Potency, µM (doses to about 56.7 µM), usual class: cytotoxic | actives 0.49% (n = 400,000); further: nearly all actives have a fitted effect of over 40% in size
ATXN2 expr inh: reduces ATXN2 reporter expression in HEK-293 cells | HEK-293 ATXN2-luciferase reporter, luminescence, 24 h | Potency, µM (titrated, usually from 57 µM), without a hit: top-dose activity change, negative = inhibition, actives largely listed as inhibitors | actives 0.72% (n = 360,000) | AID 1745845; further: on the % scale 0 is the no-effect control and ±100 the full control effect; nearly all actives have a fitted effect of over 55% in size
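qHTS (up to 57 uM final) was run with 24 h compound exposure of reporter cells at 37 °C. Each well was multiplexed: SteadyGlo luminescence measured ATXN2-luciferase expression after a fluorogenic Gly-Phe-AFC viability readout (25 uM final).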
HepG2 tox: counter-screen for TGF-b inhibitors: cytotoxicity in HepG2 cells; AID 588856; actives 0.76% (n = 410,000); Potency, µM (doses to about 46.1 µM), inactives show at the highest dose activity change, negative = cytotoxicity, hits mostly cytotoxic; HepG2 CAGA-GFP viability, ATP luminescence, 18 h
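CellTiter-Glo luminescence gave cytotoxicity after 18 hours at 37 degrees C. The cells were HepG2 CAGA-GFP in 1% FBS DMEM, stimulated with 500 pg/mL TGF-beta after compound addition. %Activity was normalised to no-cell wells (complete cell-killing) and DMSO (no toxicity), and curves were fitted and classified.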
RORgamma inh: blocks mouse ROR gamma transcriptional activity | P51450 | Drosophila S2 Gal4-RORgamma UAS-luciferase reporter, 20 h | Potency, µM (highest dose often 53.6 µM), without a hit: at the top dose activity change, negative = inhibition, most hits filed as inhibitors | actives 5.4% (n = 310,000); further: on the % scale 0 is the no-effect control and ±100 the full control effect; nearly all actives have a fitted effect of over 60% in size
Target sequence (P51450 whole entry, looked up, the tested form may be a part): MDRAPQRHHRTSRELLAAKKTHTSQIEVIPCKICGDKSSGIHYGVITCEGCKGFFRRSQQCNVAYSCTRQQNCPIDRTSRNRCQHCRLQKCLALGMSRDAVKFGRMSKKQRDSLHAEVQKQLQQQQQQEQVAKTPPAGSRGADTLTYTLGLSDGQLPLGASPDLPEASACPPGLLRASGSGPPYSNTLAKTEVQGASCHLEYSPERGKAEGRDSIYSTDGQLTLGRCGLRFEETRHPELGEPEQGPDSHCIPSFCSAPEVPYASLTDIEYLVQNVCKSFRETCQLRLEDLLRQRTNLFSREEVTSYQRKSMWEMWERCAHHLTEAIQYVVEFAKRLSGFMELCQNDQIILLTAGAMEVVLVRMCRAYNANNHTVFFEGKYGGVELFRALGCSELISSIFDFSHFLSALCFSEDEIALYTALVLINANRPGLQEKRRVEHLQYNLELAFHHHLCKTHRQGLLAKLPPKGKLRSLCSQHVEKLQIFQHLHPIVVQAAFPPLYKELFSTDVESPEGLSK
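Drosophila Schneider cells stably carrying a metallothionein-driven Gal4 DBD–ROR gamma fusion and a UAS-Photinus luciferase reporter were exposed to compound for 1 hr, then induced with copper sulfate (700 uM final) for 20 hr at ambient temperature before luminescence reading.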
TGFb inhibitor: inhibitors of TGF-b signaling; HepG2 CAGA-GFP TGF-b/SMAD3 reporter, GFP fluorescence, 18 h; TGF-beta stimulated, 500 pg/mL final; Potency, µM (doses to about 46.1 µM), for inactives: at the top dose activity, negative = inhibition, actives largely listed as inhibitors; actives 1.2% (n = 410,000); further: on the % scale 0 is the no-effect control and ±100 the full control effect; nearly all actives have a fitted effect of over 65% in size
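First, reporter cells (HEPG2 CAGA-GFP) rested 2 h at 37 degrees C. Next, compounds were pinned in and TGF-beta added to 500 pg/mL final. After 18 h, GFP was imaged per cell and summed per well.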
VP16 counter: Gal4-VP16 reporter inhibition counter-screen; Potency, µM (titrated, usually from 53.6 µM), for the others: at the highest dose activity, negative = inhibition, hits mostly inhibitors; Drosophila S2 Gal4-VP16 UAS-luciferase, luminescence, 20 h; actives 3.5% (n = 310,000);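 further: Gal4-VP16 expression switched on by copper sulfate through the metallothionein promoter; on the % scale 0 is the no-effect control and ±100 the full control effect; nearly all actives have a fitted effect of over 50% in size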
Numbers without * were called inactive; i = inactive; u = inconclusive; x = not tested or not shown; ! = not active in a repeat; [ ] = remark or other dose. The call rests on the fitted dose curve; in most records, active means well fitted curve in the direction sought with a large enough effect; inconclusive means small, poorly fitted or top-dose-only effect, or another doubt; inactive means no such curve, though single readings can be large; an effect the other way counts as inactive or inconclusive. Potency means the concentration at half of the fitted maximal effect.

SMILES	ATXN viability	ATXN2 expr inh	HepG2 tox	RORgamma inh	TGFb inhibitor	VP16 counter
O=C(O)c1ccccc1C(=O)Nc1ccc(-c2ccccc2)cc1	x	21.9%	x	x	x	x
COc1ccccc1/C=C/CN1CCC(n2nccc2NC(=O)C2CC2)CC1	i	0.0%	-4.6%	-20.3%	-0.3%	-4.5%
N#C/C(=C(/O)c1ccc([N+](=O)[O-])o1)c1nc2ccccc2[nH]1	u	x	-33.4%	2.5%	u	-8.9%
Cc1ccc(-n2ncc3c(NCc4ccccc4)ncnc32)cc1C	i	29.1%	-11.5%	x	-19.3%	x
CC(C)C[C@@H](C(=O)N[C@H](C(=O)OC1CCCC1)c1ccccc1)[C@H](O)C(=O)NO	x	21.7µM*	x	x	x	x
O=C(Nc1ccccc1C(=O)N/N=C/c1ccco1)c1ccc(F)cc1	i	-9.3%	12.6µM*	1.12µM*	u	5.01µM*
CCN(CC)CCSc1nnc2c3cc(C)ccc3n(Cc3ccccc3)c2n1	15.8µM*	u	-30.3%	-17.9%	u	-5.6%
CC(C)OC(=O)[C@H](C)N[P@](=O)(OC[C@H]1O[C@@H](n2ccc(=O)[nH]c2=O)[C@](C)(F)[C@H]1O)Oc1ccccc1	x	-7.1%	x	x	x	x
COc1ccc(-c2nc3c4ccccc4ccn3c2CN2CCCCC2)cc1	u	-7.8%	-33.1%	7.94µM*	-21.2%	-13.2%
Oc1ccc(C[C@H]2CN([C@@H](Cc3ccccc3)CN3CCCC3CN3C(=S)NC[C@@H]3Cc3ccccc3)C(=S)N2CC2CCCCC2)cc1 (stereo partly drawn)	u	-32.6%	x	x	x	x
CCOCCc1nn2c(=O)cc(COC(=O)c3ccc(NC(=O)C4CCCCC4)cc3)nc2s1	i	3.0%	-35.8%	x	6.9%	x
CC(=O)Nc1ccc(S(=O)(=O)N2CCN(Cc3ccncc3)CC2)cc1	i	-25.2%	-12.1%	4.0%[0.365 µM]	-14.1%	x
O=[N+]([O-])C1C(c2ccccc2)C12c1ccccc1-c1ccccc12 (stereo not drawn)	u	x	-6.4%	x	u	x
Nc1nc(Nc2cccc(Cl)c2)sc1C(=O)c1ccc(F)cc1	i	-32.9%	-74.7%	x	u	x
Cc1nc2ccc(Br)cn2c(=O)c1Cl	i	-6.3%	2.0%	-25.5%	1.2%	2.2%
Cc1ccc(/C=C/C(=O)c2c(C)nc3ccccn23)cc1	i	39.5%	-55.5%	14.1µM*	u	u
CCCCCCCCNCCS(=O)(=O)NC1CCCCC1	u	u	-96.1%	x	u	x
C[C@H](NC(=O)c1nc[nH]c1C(=O)N[C@@H](Cc1ccccc1)C(=O)OCc1ccccc1)C(=O)OCc1ccccc1	i	5.2%	-32.4%	11.2µM*	u	u
CCCNC(=O)c1ccc(-c2nc3ccccc3s2)s1	i	-37.5%	-10.4%	11.2µM*	25.5%	u
CCCCn1c(SCC(N)=O)nc2ccc(N3CCOCC3)cc2c1=O	i	19.6%	-1.5%	1.58µM*	-8.3%	10µM*
COCC1CCN(C(=O)c2cc(COc3cccc4cnccc34)on2)CC1	u	u	-7.8%	23.4%	-23.1%	12.6µM*
CN(C)CCOc1ccc(C(=C(CCCl)c2ccccc2)c2ccccc2)cc1	x	2.8%	x	x	x	x
O=C1c2ccccc2C(=O)N1c1cccc(N2C(=O)c3ccccc3C2=O)n1	x	x	5.9%	x	-6.2%	x
CCN1C(=O)/C(=C/c2nc3ccccc3c(=O)n2-c2ccccc2)c2ccccc21	u	u	15.8µM*	-7.8%	5.7%	4.6%[0.365 µM]
COc1ccccc1-c1cc2c(c(OC)c1)OCCN(C(=O)Cn1nc(-c3ccccc3)c3ccccc3c1=O)C2	i	x	x	x	x	x
SMILES	ATXN viability	ATXN2 expr inh	HepG2 tox	RORgamma inh	TGFb inhibitor	VP16 counter
O=C(C[n+]1ccncc1)c1cccc([N+](=O)[O-])c1	x	x	8.8%	x	u	x
Cc1nn(CCC(=O)NNC(=S)Nc2ccccc2)c(C)c1Br	i	2.8%	-4.6%	0.316µM*	u	u
CC(C)C[C@@H](CN1CCC[C@@H]1CN1C(=S)NC[C@@H]1Cc1ccccc1)N1C[C@H](Cc2ccc(O)cc2)N(CC2CCCCC2)C1=S	u	-7.0%	-17.4%	x	u	x
O=C(Cc1ccc(Cl)cc1)Oc1cccc2cccnc12	i	-26.9%	-94.6%	1.41µM*	u	3.98µM*
Cc1cc(Nc2ccc(Br)cc2F)n2nc(C)nc2n1	i	-12.8%	-17.6%	3.16µM*	-4.8%	7.94µM*
Cc1ccc(Cl)cc1NC(=O)Cn1c(=O)n(C(C)C)c(=O)c2oc3ccccc3c21	x	x	-12.0%	x	-15.1%	x
C=CS(=O)(=O)c1sc(Cl)c(N2CCOCC2)c1[N+](=O)[O-]	u	u	-28.4%	10µM*	-16.2%	7.08µM*
COC(=O)c1[nH]c2ccc(C)cc2c1NC(=O)CN1CCN(c2ccc(F)cc2)CC1	u	-19.4%	-4.1%	-43.2%	-0.9%	12.6µM*
Cc1nc2ccccn2c1C(=O)/C=C/c1cccc([N+](=O)[O-])c1	i	1.6%	-21.6%	7.8%	-0.1%	18.5%[10 µM]
O=C(N/N=C/c1cccc2cccnc12)c1ccccc1O	3.55µM*	x	-15.6%	0.355µM*	u	0.794µM*
Cc1ccccc1C(=O)NNC(=S)NC(=O)c1ccccc1	i	u	-2.7%	0.794µM*	1.7%	2.82µM*
CN(C(=O)COC(=O)c1ccccc1Nc1ccccc1)c1c(N)n(Cc2ccccc2)c(=O)[nH]c1=O	i	u	14.4%	x	u	x
CCCCN(CC)CCCNC(=O)c1ccc2c(c1)N(Cc1ccc(C)cc1)C(=O)c1ccccc1S2	x	x	11.2µM*	x	14.1µM*	x
CCOC(=O)c1c(NC(=O)C(=O)N/N=C/c2ccccc2O)sc2c1CCCCC2	i	u	-3.1%	1µM*	9.2%	1.26µM*
COc1cccc(C(=O)NC(=S)Nc2ccccc2N2CCCC2)c1	i	2.2%	-16.3%	3.98µM*	-1.8%	12.6µM*
c1ccc(N2CCN(Cc3ccnc4ccccc34)CC2)cc1	u	-4.2%	-2.4%	20.3%[0.365 µM]	0.0%	x
CN(C)c1ccc(-c2n[nH]c(=S)n2-c2ccccc2)cc1	u	4.6%	-0.6%	2.24µM*	11.1%	u
COc1cccc2sc(NNC(=O)COc3ccccc3)nc12	i	x	2.7%	4.47µM*	5.3%	-19.1%
COc1ccc2cc(C=O)ccc2c1	i	11.7%	x	x	x	x
O=C(Nc1ccccc1)NC1CCN(Cc2ccccc2)CC1	i	-4.1%	-0.2%	2.5%	0.6%	5.6%
CCn1c2ccccc2c2cc(CN3CCN(Cc4ccc(Br)cc4)CC3)ccc21	x	x	11.2µM*	x	u	x
Cc1ccc(C(C)C)c(OCCN)c1	i	-10.0%	-3.8%	-15.1%	-8.1%	-4.5%
CC1=C(c2ccc(C)c(C)c2)S(=O)(=O)N(Cc2ccc(C(=O)Nc3cc(F)ccc3F)cc2)C1=O	i	-2.9%	1.6%	x	-0.8%	x
